Measured values published in PubChem BioAssay AID2599 (Sanford-Burnham Center for Chemical Genomics, 2010).
Hit rate of the full screen: of about 330,000 compounds, about 5,800 (1.8%) were called active.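 Rule for the calls: active = inhibition above about 50% at the single tested dose (limit read from the data); inactive = the rest.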 For the sample, actives were picked, then their nearest neighbours and some compounds at random.

molecular target: Sentrin-specific protease 6 (Homo sapiens) (UniProt Q9GZR1); experiment: inhibition of human SENP6 catalytic domain – biochemical, luminescence, uHTS, primary screen (AID 2599); conditions: Recombinant SENP6 catalytic domain, aminoluciferin luminescence; at 10 µM; hits give high values;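 note: plate controls were DMSO wells with enzyme for no effect and DMSO wells lacking enzyme for full effect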
Sequence (Q9GZR1 628-1112 limits assumed): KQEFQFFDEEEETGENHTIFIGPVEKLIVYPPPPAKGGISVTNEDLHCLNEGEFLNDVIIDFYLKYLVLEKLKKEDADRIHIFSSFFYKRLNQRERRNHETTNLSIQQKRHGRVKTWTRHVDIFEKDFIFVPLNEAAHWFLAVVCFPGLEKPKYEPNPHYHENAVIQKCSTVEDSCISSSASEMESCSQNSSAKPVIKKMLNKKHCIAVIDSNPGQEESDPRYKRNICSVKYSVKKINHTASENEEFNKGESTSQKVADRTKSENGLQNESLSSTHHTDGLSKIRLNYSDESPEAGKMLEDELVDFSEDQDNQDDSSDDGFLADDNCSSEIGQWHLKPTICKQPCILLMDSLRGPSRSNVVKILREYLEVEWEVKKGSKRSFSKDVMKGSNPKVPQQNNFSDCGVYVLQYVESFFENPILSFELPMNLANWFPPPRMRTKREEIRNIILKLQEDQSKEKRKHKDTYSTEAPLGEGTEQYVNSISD

SMILES	inhibition
O=C(CCNC(=O)c1ccccc1Cl)NCc1ccco1	-14.5% (inactive)
O=C(OC1CCOC1=O)c1ccc(-c2nc3ccccc3s2)s1 (configuration not stated)	97.8% (active)
O=S(=O)(c1ccc(Br)c2ccccc12)N1CCOCC1	-3.67% (inactive)
COc1ccc(C(=O)Nc2ccccc2C(=O)N/N=C/c2ccc(O)c(OC)c2)cc1	98.7% (active)
CSCCC(Nc1ccc(S(=O)(=O)N2CCOCC2)cc1[N+](=O)[O-])C(=O)OCC(=O)N(C(C)C)C(C)C (configuration not stated)	-3.58% (inactive)
Cc1c(C(=O)Nc2ccccc2)sc2nc3n(c(=O)c12)CCCCC3	-15.7% (inactive)
CCCn1nnnc1NCc1ccc(OC)cc1	-1.58% (inactive)
CC(C(=O)NC1CCCCC1)N1C(=O)c2cccc3cccc1c23 (configuration not stated)	-3.48% (inactive)
c1ccc(-c2cc(-c3ccccc3)[nH]n2)cc1	59.9% (active)
COc1ccc(N2CCN(C(=O)c3ccc4c(Cl)c5c(nc4c3)CCCC5)CC2)cc1	-0.317% (inactive)
COc1ccc(N(CC(=O)NCc2ccc(F)cc2)C(=O)CCC(=O)Nc2nccs2)cc1	-20.2% (inactive)
Cn1c(NC(=O)c2ccccc2)nc2ccccc21	75.7% (active)
COC(=O)c1cccc(C(=O)N2CCC(CCC(=O)NCc3ccc(F)cc3)CC2)c1	2.77% (inactive)
Cc1ccc(NC(=O)c2ccn(C(=O)Nc3ccccc3)n2)c(C)c1	8.66% (inactive)
Cc1ccc2c(c1)N(CC(=O)N(Cc1ccccn1)Cc1ccco1)C(=O)C(C(C)C)O2 (configuration not stated)	-1.99% (inactive)
Cn1c(Nc2cccc(Cl)c2)nc2ccccc21	21.9% (inactive)
COC(=O)c1ccccc1NC(=O)C1(S(=O)(=O)c2ccc(Cl)cc2)CC1	16.9% (inactive)
Cc1ccccc1C(=O)N1CCN(c2ccc(NC(=O)c3cccs3)cc2)CC1	-5.79% (inactive)
CCOC(=O)c1cccc(NC(=O)CCOc2ccccc2)c1	-8.69% (inactive)
CCC(NC(=O)c1cc(COc2ccc(F)c(F)c2)on1)c1ccncc1 (configuration not stated)	12.2% (inactive)
O=C(c1ccc(F)cc1)n1c(=S)nc2ccccn21	71.7% (active)

SMILES	inhibition
CCOC(=O)N1CCN(C(=O)COc2ccc3oc4c(c3c2)CCCC4)CC1	1.75% (inactive)
COc1ccc(-c2cn3ccsc3n2)cc1	64% (active)
CN(C)c1ccc(-c2nnc(-c3cccnc3)o2)cc1	14.7% (inactive)
C=CCN1CCN(C(=O)CCCc2ccccc2)CC1	0.31% (inactive)
Cc1cc(C)c(C#N)c(SCC(=O)N(CC(C)C)C2CCS(=O)(=O)C2)n1 (configuration not stated)	-11.7% (inactive)
O=C(c1ccc(F)cc1)n1cc(C(=S)N2CCOCC2)c2ccccc21	5.26% (inactive)
CCCn1nnnc1NCc1ccc(CC)cc1	-6.18% (inactive)
O=c1c2c(nc3n1CCCCC3)sc1c(O)cccc12	51.8% (active)
O=C(c1ccc2ccccc2n1)N1CCN(c2ccccc2Cl)CC1	5.78% (inactive)
CCN(CC)S(=O)(=O)c1ccc(C)c(NC(=O)COc2ccc(Br)cc2Cl)c1	9.17% (inactive)
COc1ccc([N+](=O)[O-])cc1N(CC(=O)Nc1ccccc1C(=O)N1CCOCC1)S(C)(=O)=O	-14.4% (inactive)
Cc1ccc(S(=O)(=O)Nc2nc3ccccc3nc2N2CCc3ccccc3C2)cc1	72.3% (active)
Cc1coc(C)c1C(=O)CC1(O)C(=O)N(C)c2ccc(Cl)cc21 (configuration not stated)	0.041% (inactive)
O=c1[nH]c(CCl)nc2cc(-c3ccc(Cl)cc3)sc12	94.6% (active)
CCc1ccc(N(C(=O)c2csnn2)C(C(=O)NC2CCCCC2)c2cccnc2)cc1 (configuration not stated)	-39% (inactive)
Cc1nn(C)cc1C(=O)c1ccccc1	0.575% (inactive)
Cc1ccc(N2C(=O)C(NC(=O)c3c(F)cccc3F)(C(F)(F)F)C3=C2CC(C)(C)CC3=O)cc1 (configuration not stated)	-5.98% (inactive)
COc1ccccc1C(=O)Nn1cnnc1	-21.9% (inactive)
C/C(N)=C(\C#N)C(=O)NCCc1ccccn1	-4.65% (inactive)
CC1(C)O[C@@H]2[C@H](O1)[C@@H](COS(=O)(=O)O)O[C@H]2n1ccc(=O)[nH]c1=O	-11.6% (inactive)
CCC(=O)Nc1ccc2nn(-c3ccc(F)cc3)nc2c1	76.9% (active)

SMILES	inhibition
Cc1ccc(O)c(CNc2nc3ccccc3[nH]2)c1	-16.5% (inactive)
CC(=O)N1C(=O)/C(=C2\SC(=S)N(NC(=O)c3ccc(O)cc3)C2=O)c2ccccc21	80.2% (active)
CCS(=O)(=O)Nc1ccc(C(=O)NCCSc2ccccc2)cc1	11.9% (inactive)
COc1cc(SC)ccc1C(=O)Nc1cc(C)ccn1	62.6% (active)
CSCCC(NC(=O)COc1ccccc1)C(=O)Nc1ccc(C)cc1 (configuration not stated)	-14.9% (inactive)
COc1cc2ccccc2cc1C(=O)Nc1ccncc1	-5.66% (inactive)
CC(=O)c1ccc(NC(=O)c2ccc3c(Cl)c4c(nc3c2)CCCC4)cc1	-20.3% (inactive)
CCc1noc(C)c1C(=O)Nc1nc(-c2ccccc2)cs1	-13.3% (inactive)
Cc1cccc(C)c1NC(=O)CNC(=O)c1ccc2c(c1)OCCO2	-7.93% (inactive)
CC1=C/C(=N\OS(=O)(=O)c2ccccc2)C=CC1=O	-4.19% (inactive)
CC(C)CN(C(=O)COC(=O)c1ccc2ccccc2c1)c1c(N)n(Cc2ccccc2)c(=O)[nH]c1=O	-9.38% (inactive)
CC(OC(=O)C1CC(=O)N(Cc2ccccc2)C1)C(=O)Nc1ccccc1[N+](=O)[O-] (configuration not stated)	-19.9% (inactive)
CCn1c(=O)cc(SCC(=O)NCCC2=CCCCC2)c2ccccc21	-1.94% (inactive)
COc1ccc(CN(C)C(=O)Cc2ccsc2)c(OC)c1OC	-22.6% (inactive)
CCCCN1C(N)=NC[C@@H]1CC1CCCCC1	-9.84% (inactive)
COc1cc(/C=C2\Oc3ccc(C#Cc4ccc(O)cc4)cc3C2=O)cc(OC)c1	-11.5% (inactive)
COc1cccc(NC(=O)CN(C)CC(=O)Nc2ccc3c(c2)CCC3)c1	-11.1% (inactive)
COc1cccc(NC(=O)N2CCC(NC(=O)C(Cc3cccc(C)c3)NC(C)=O)CC2)c1 (configuration not stated)	20.6% (inactive)
Cc1ccc(Cn2ccc(NC(=O)C3C4CCC(C4)C3C(=O)O)n2)cc1 (configuration not stated)	13.1% (inactive)
Cc1cccc(OC(=O)c2sc3ncn(C)c(=O)c3c2C)c1	52.6% (active)
